# Assay outcomes as filed in PubChem.
# TEAD-YAP inh: TEAD-YAP interaction inhibition. HEK-TIYL cells, TEAD-Gal4/YAP UAS-luciferase luminescence. inhibition, % at 9.12 µM. 1.4% of 640,000 active. AID 1259422; in the data active = inhibition above about 32%
# GPR151 activ: human GPR151 activation. activation, % at 11.2 µM. PathHunter beta-arrestin GPR151 cells, luminescence. 1% of 650,000 active. Q8TDV0; in the data active = activation above about 4.9%
# Target sequence (Q8TDV0 whole entry, looked up): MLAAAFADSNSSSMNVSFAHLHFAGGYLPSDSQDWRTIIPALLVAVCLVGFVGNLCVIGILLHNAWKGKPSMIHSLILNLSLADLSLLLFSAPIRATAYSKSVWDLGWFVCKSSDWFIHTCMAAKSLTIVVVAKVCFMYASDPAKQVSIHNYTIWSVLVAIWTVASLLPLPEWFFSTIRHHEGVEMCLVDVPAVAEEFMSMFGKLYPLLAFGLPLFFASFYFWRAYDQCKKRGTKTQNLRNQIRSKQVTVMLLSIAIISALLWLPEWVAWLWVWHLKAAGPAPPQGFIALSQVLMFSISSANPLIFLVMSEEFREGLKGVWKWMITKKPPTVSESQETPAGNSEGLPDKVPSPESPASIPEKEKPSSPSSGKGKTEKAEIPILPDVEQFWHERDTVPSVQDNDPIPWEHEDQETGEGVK
# MITF primary: inhibitors of human MITF. AlphaScreen MITF homodimerization, bead proximity signal. inhibition, % at 2.6 µM. O75030. 0.91% of 650,000 active; in the data active = inhibition above about 50%
# FBW7 activator: human FBW7 E3 ligase activation, primary screen. normalized activity (activation), % at 26.1 µM. AlphaScreen FBW7–phospho-cyclin E peptide binding, activator screen. AID 1259310. 0.13% of 650,000 active; in the data active = normalized activity above about 1.9%;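 also: purified mutant Fbw7 with reduced substrate affinity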
# MITF inh conf: human MITF inhibition, confirmation; shares compounds with MITF primary; AlphaScreen MITF homodimerization, biotin/His-MITF beads; inhibition, % at 2.6 µM; 16% of 4,700 active; AID 1259372;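 active = inhibition above a cutoff derived from the DMSO control wells, cut at about 28% in these data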;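 also: inhibitors lower the bead chemiluminescence by keeping MITF from dimerizing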
# AS interf DR: counter-screen: compounds optically interfering with AlphaScreen. AlphaScreen optical interference counterscreen, cell-free. shares compounds with MITF primary. 6% of 480 active. IC50, µM. AID 1259373; call rule not given here
# AlphaScreen intf2: AlphaScreen optical interference, counter-screen; shares compounds with MITF primary; AID 1259376; LysRS AlphaScreen counterscreen, signal interference, triplicate; inhibition, % at 2.6 µM; 7.6% of 4,700 active;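 active = inhibition above a cutoff derived from the DMSO control wells, cut at about 30% in these data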
# A number is an active result; i = inactive; nt = no result given; ! = not active in a repeat. Sampled rows, rich in hits. Any-hit rate of the full collection: about 3.4%.
SMILES,TEAD-YAP inh,GPR151 activ,MITF primary,FBW7 activator,MITF inh conf,AlphaScreen intf2,others
CCCCc1nc2ccccc2c(NC(=O)CN2CCN(C(=O)c3ccco3)CC2)c1CCC,i,i,65.4,i,i,i,
COC(=O)CCCC[C@H]1SC[C@H]2NC(=O)N[C@]21O,i,i,84,i,107,92,
O=C(/C=C/c1cn(-c2nc(-c3ccccc3)c3cc(Br)ccc3n2)[n+](-c2ccccc2)c1)c1ccccc1,i,i,76.6,i,i,i,
CC[C@H](C)[C@@H]1NC(=O)[C@H]2CN(C(=O)Nc3cccc(F)c3)CCN2C1=O,i,i,58,i,75,i,AS interf DR=i
COc1ccc(OC)c(CN2CCN(Cc3ccc(C(F)(F)F)cc3)CC2)c1,i,i,78,i,i,i,
COc1ccc(CN2CCN(Cc3ccc(C(F)(F)F)cc3)CC2)cc1,i,i,86,i,i,i,
O=C(/C=C/c1ccco1)NCCCCCCNC(=O)/C=C/c1ccco1,i,i,55,i,69,i,AS interf DR=i
CCOc1ccccc1OCCOCCN1CC(C)OC(C)C1 (stereo not given),i,i,53.4,i,i,i,
C/C=C/c1ccc(OCCN2CC(C)OC(C)C2)c(OC)c1 (stereo not given),i,i,64.3,i,i,i,
O=[N+]([O-])c1ccccc1S(=O)(=O)N1CCN(C2CCN(Cc3ccccc3)CC2)CC1,i,i,74,i,i,i,
CCCNC(=O)C1CCCN(C(=O)c2cnn(-c3ccccc3)c2-n2cccc2)C1 (stereo not given),i,i,i,i,nt,nt,
CCOc1ccc(C(=O)N2CCN(c3oc(-c4ccc(Cl)cc4)nc3C#N)CC2)cc1,i,i,i,i,nt,nt,
CCOc1cc(C(=S)N2CCCCC2)ccc1OC(=O)c1ccc(Cl)cc1,i,i,i,i,nt,nt,
COc1ccc(C(=O)CNCC2CCCO2)cc1OC (stereo not given),i,i,69,i,i,i,
CCSc1nnc(CSc2ncccn2)n1CCc1ccccc1,i,i,i,i,nt,nt,
Nc1cc(Oc2ccc(O)c(N)c2)ccc1O,i,i,110.9,i,117.2,78.1,
COc1ccc(N(Cc2cccs2)C(=O)CCl)cc1,i,i,i,i,nt,nt,
CCOc1ccccc1NC(=O)c1ccc(F)c(S(=O)(=O)N(CC)Cc2ccccc2)c1,i,i,i,i,nt,nt,
O=C(O)c1ccc(NC(CS(=O)(=O)Cc2ccc(F)cc2Cl)C(=O)O)c([N+](=O)[O-])c1 (stereo not given),i,i,i,i,nt,nt,
Cc1oc(-c2ccccc2Cl)nc1CS(=O)CC(=O)NCc1ccccn1 (stereo not given),i,i,i,i,nt,nt,
Cn1c(CN2CCOCC2)nc(=O)c2ccccc21,i,i,53.3,i,i,i,
COc1ccc(CN2CCN(C3CCC(c4ccccc4)CC3)CC2)c(OC)c1 (stereo not given),i,i,58,i,i,i,
O=C(NCC1CCC2(CCN(Cc3cnc(-c4ccccc4)s3)CC2)O1)c1cccnc1 (stereo not given),i,i,70,i,i,i,
Cc1ccc(/C=C/C(=O)Nc2sccc2C(N)=O)o1,i,i,i,i,nt,nt,
COC(=O)CN1C(=O)S/C(=C/c2ccc(-c3cc([N+](=O)[O-])ccc3OC)o2)C1=O,i,i,i,i,nt,nt,
SMILES,TEAD-YAP inh,GPR151 activ,MITF primary,FBW7 activator,MITF inh conf,AlphaScreen intf2,others
COc1ccccc1C1SCCN1C(=O)c1cc2cc(Br)cc(Br)c2oc1=O (stereo not given),i,i,i,i,nt,nt,
O=C(Nc1ccc2c(c1)OCO2)c1cccc(Nc2ccc3ncccc3c2)c1,i,i,i,i,nt,nt,
Cc1noc(C)c1C(=O)NCC1Cc2cc(-c3ccc(S(C)(=O)=O)cc3)ccc2O1 (stereo not given),i,i,i,i,nt,nt,
COc1ccc(CN(C)CCc2ccccn2)c(OC)c1OC,i,i,58.0,i,i,i,
Cc1cc(C)c(NC(=S)N(Cc2ccccc2Cl)C2CCCC2)c(C)c1,i,i,i,i,nt,nt,
O=C(COc1ccc(Cl)cc1Cl)NCCCCO,i,i,i,i,nt,nt,
O=c1c(Oc2ccc(Cl)cc2)coc2cc(O)ccc12,i,i,i,i,nt,nt,
COc1ccc(Nc2nnc(-c3cc4cc([N+](=O)[O-])ccc4oc3=O)s2)cc1,i,i,i,i,nt,nt,
CCOC(=O)C1CCN(C/C=C/c2ccccc2[N+](=O)[O-])CC1,i,i,53.8,i,i,i,
COc1cc(CN2CCC(Cn3c(C)nc4ccccc43)CC2)cc(OC)c1,i,i,58.7,i,i,i,
O=C1CCCN1C(=O)CN1CCOCC1,i,i,53.2,i,i,i,
COc1ccc(-c2nc(NCCO)c3ncn(C(C)C)c3n2)cc1,i,i,i,i,nt,nt,
CCOC(=O)Cc1[nH]nc2c1C1(C(=O)N(CC)c3ccccc31)C(C#N)=C(N)O2 (stereo not given),i,i,60.1,i,27.5,i,AS interf DR=i
COc1ccccc1COCC(O)CNCc1ccncc1 (stereo not given),i,i,70.5,i,i,i,
Cn1cccc1CN1CCN(C(=O)c2ccc(F)cc2)CC1,i,i,53.4,i,i,i,
Cc1c(C)c2ccc(O)c(O)c2oc1=O,i,i,i,i,nt,nt,
Cc1c(NC(=O)C(C)OC(=O)c2cc3c(s2)CCC3)c(=O)n(-c2ccccc2)n1C (stereo not given),i,i,80.3,i,80.2,i,AS interf DR=i
CCC(C)(C)n1nnnc1C(c1ccccn1)N1CCC(O)CC1 (stereo not given),i,i,i,i,nt,nt,
O=[N+]([O-])c1ccc(S(=O)(=O)N2CCN(Cc3ccccc3Br)CC2)cc1,i,i,80,i,i,i,
O=C(c1cc(Cc2ccccc2)no1)N1CCCC1,i,i,52.7,i,i,i,
COC(=O)c1ccccc1NC(=O)/C(C#N)=C/c1cc(Cl)c(OC)c(OC)c1,i,i,53.3,i,i,i,
CCOC(=O)c1ccc(NC(=O)CC2C(=O)N(c3ccc(F)cc3)C(=S)N2CCc2ccc(OC)c(OC)c2)cc1 (stereo not given),i,i,72!,i,i,i,
Cc1cccc(C)c1OCCOCCNCCN,i,i,54.6,i,i,i,
CCN(CC)Cc1ccc(O)c2ncccc12,51,i,93,i,102,100,
NC(=O)CSc1ccc(-c2ccccn2)nn1,i,i,81.6,i,72.7,94.1,
SMILES,TEAD-YAP inh,GPR151 activ,MITF primary,FBW7 activator,MITF inh conf,AlphaScreen intf2,others
CC1=Cc2cc([N+](=O)[O-])ccc2OC12C=Cc1c(ccc3ccccc13)O2 (stereo not given),i,i,i,i,nt,nt,
OCC1OC(Nc2cccc(O)c2)C(O)C(O)C1O (stereo not given),i,i,i,i,nt,nt,
COC(=O)c1ccc(C)c(NC(=O)c2ccccc2NS(=O)(=O)c2ccc(C)cc2)c1,i,i,i,i,nt,nt,
Cc1ccc(-c2cc(C(F)(F)F)n3ncc(C(=O)Nc4cccc(C)c4)c3n2)cc1,i,i,i,i,nt,nt,
CC(C)n1cnc2c(NCc3ccccc3)nc(N3CCN(Cc4ccc5c(c4)OCO5)CC3)nc21,i,i,i,i,nt,nt,
C=CCc1cccc(Cl)c1OCCCNCCN1CCOCC1,i,i,56,i,i,i,
